IL-1B inflam inh: inhibitors of inflammasome signaling (IL-1 beta secretion) | THP-1 LPS/ATP IL-1B secretion, AlphaLISA, 16 h; active compounds read low | 360,000 compounds, 4.7% hits | activity change, % at 57.5 µM; in the data active means activity change below about -50%; inconclusive means mostly about -30% to -49%
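THP-1 cells pretreated 1 hr with compounds (up to 57.5 uM final), then stimulated with LPS (250 ng/mL final) plus ATP (1.25 mM final); secreted IL-1B measured by AlphaLISA after 16 hr, decreased signal indicating inhibition.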
HT1080 IDH1KD tx: toxicity to HT-1080 IDH1 knockdown cells (counter line) | HT-1080 IDH1 knockdown viability, ATP luminescence, 48 h | Potency, µM (series often up to 46.1 µM), most hits filed as cytotoxic | 360,000 compounds, 2% hits | AID 686971
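Cytotoxicity counter-line: IDH1KD HT-1080, 48 h, CellTiter-Glo. Curves classed by r2, magnitude and activity.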
ELG1 DNA repair: ELG1-dependent DNA repair inhibition. HEK293T ELG1-luciferase reporter, luminescence, 16 h; DNA damage induced by 5-fluorouridine. Potency, µM (titrated, usually from 46.1 µM), hits mostly inhibitors. 330,000 compounds, 2.3% hits. AID 504467; further: nearly all actives have a fitted effect of over 55% in size
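Cells (2,000 per well) received 5-fluorouridine plus test compound or DMSO and were incubated 16 hr at 37 °C, 5% CO2. Luciferase activity was read by luminescence 30 min after ONE-Glo addition; signal suppression marked inhibition of damage-induced ELG1 function.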
DT40 TDP1 no CPT: qHTS for Inhibitors of human tyrosyl-DNA phosphodiesterase 1 (TDP1): qHTS in cells in absence of CPT; DT40 Tdp1-/- hTDP1 cells, no CPT, ATP luminescence, 48 h; Potency, µM (doses to about 46.2 µM), usual class: inhibitors; 420,000 compounds, 15% hits; further: nearly all actives have a fitted effect of over 55% in size
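No-CPT arm: Tdp1-/-;hTDP1 DT40 cells (400/well) plus compounds, incubated ≥48 hr at 37 °C. Readout CellTiter-Glo luminescence.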
TDP1 cell CPT: DT40-hTDP1 cell growth loss with CPT | chicken DT40 Tdp1-/-;hTDP1 cells + 20 nM CPT, ATP luminescence, 48 h | Potency, µM (series often up to 46.2 µM), usual class: inhibitors | 420,000 compounds, 12% hits; further: nearly all actives have a fitted effect of over 55% in size
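Chicken DT40 Tdp1-/- cells stably complemented with human TDP1 were seeded at 400 cells/well in medium containing 20 nM camptothecin, exposed to pin-transferred compounds, and grown at 37 °C for at least 48 hr. Viability was read as ATP luminescence.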
HT1080-NT tox: kills 2HG-producing HT-1080-NT fibrosarcoma cells; HT-1080-NT fibrosarcoma viability, CellTiter-Glo ATP luminescence, 48 h; Potency, µM (titrated, usually from 46.1 µM), most hits filed as cytotoxic; 360,000 compounds, 1.6% hits;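 further: NT is the 2HG producing partner of a matched IDH1 knockdown line; nearly all actives have a fitted effect of over 55% in size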
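Read-out is CellTiter-Glo luminescence after 10 minutes at room temperature, following 48 hours' compound treatment of HT-1080-NT cells (750 cells/well, RPMI, 5% FBS, 37 degrees C).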
Numbers stand for hits; [ ] = dose if it differs, or a comment. Shown are actives, neighbours in structure and some others; about 19% of the full set was active somewhere. Unless noted, the call rests on the fitted dose curve; in most records, active means well fitted curve in the direction sought with a large enough effect; inconclusive means small, poorly fitted or top-dose-only effect, or another doubt; inactive means no such curve, though single readings can be large; an effect the other way counts as inactive or inconclusive.

For Cc1cc(C)n(-c2nc(SCC(=O)O)c3c4c(sc3n2)CCCC4)n1 the results were ELG1 DNA repair inactive.
`C=C(C)CN1C(=O)C2(OCCO2)c2cc(Br)ccc21` gave IL-1B inflam inh inactive, HT1080 IDH1KD tx inactive, DT40 TDP1 no CPT inactive, TDP1 cell CPT inactive and HT1080-NT tox inactive.
`CC(=O)O[C@]1(C(C)=O)CC[C@H]2[C@@H]3C=C(Cl)C4=CC(=O)CC[C@]4(C)[C@H]3CC[C@@]21C` gave IL-1B inflam inh inactive, HT1080 IDH1KD tx inactive, ELG1 DNA repair inconclusive, DT40 TDP1 no CPT 21µM, TDP1 cell CPT inconclusive and HT1080-NT tox inactive.
Cc1ccc(-c2nc3cc(NS(=O)(=O)c4ccc(C)cc4)ccc3o2)cc1 was read as IL-1B inflam inh inactive, HT1080 IDH1KD tx inconclusive, ELG1 DNA repair inactive, DT40 TDP1 no CPT inconclusive, TDP1 cell CPT 14µM and HT1080-NT tox inconclusive.
Screening O=C(O)c1ccccc1C(=O)OCc1c(-c2ccccc2)ncc2ccccc12 returned IL-1B inflam inh inactive, HT1080 IDH1KD tx inactive, ELG1 DNA repair inactive, DT40 TDP1 no CPT inactive, TDP1 cell CPT inconclusive and HT1080-NT tox inactive.
For CN1CCc2c(c3ccccc3n2C)C1 the results were IL-1B inflam inh inconclusive, HT1080 IDH1KD tx inactive, ELG1 DNA repair inactive, DT40 TDP1 no CPT inactive, TDP1 cell CPT inactive and HT1080-NT tox inactive.
O=[N+]([O-])c1ccc2nc(CO)[nH]c2c1 was read as DT40 TDP1 no CPT 0.5µM and TDP1 cell CPT inconclusive.
For COc1ccc(-c2nc3c4ccccc4n(CC(=O)N4CCN(c5ccc(F)cc5)CC4)c(=O)n3n2)cc1 the results were DT40 TDP1 no CPT inactive and TDP1 cell CPT inactive.
For O=C(NCCCSc1ccccc1)c1cccnc1 the results were IL-1B inflam inh inactive, HT1080 IDH1KD tx inactive, ELG1 DNA repair inactive, DT40 TDP1 no CPT inactive, TDP1 cell CPT inactive and HT1080-NT tox inactive.
Screening O=C(NCCc1ccccc1Cl)c1ccc2nc3ccccc3c(=O)n2c1 returned IL-1B inflam inh inactive, HT1080 IDH1KD tx inactive, ELG1 DNA repair inconclusive, DT40 TDP1 no CPT inconclusive, TDP1 cell CPT 15µM and HT1080-NT tox inactive.
For O=C(CCl)N1CCN(S(=O)(=O)c2ccc3c(c2)CCC3)CC1 the results were IL-1B inflam inh -66.7, HT1080 IDH1KD tx inconclusive, ELG1 DNA repair inconclusive, DT40 TDP1 no CPT 0.651µM, TDP1 cell CPT 2.31µM and HT1080-NT tox inconclusive.
CCOC(=O)[C@]12CCC=C1N(Cc1ccc3c(c1)OCO3)C(=O)[C@H](CC(=O)N1CCSCC1)C2 was read as IL-1B inflam inh inactive, HT1080 IDH1KD tx inactive, DT40 TDP1 no CPT inconclusive, TDP1 cell CPT inconclusive and HT1080-NT tox inactive.
Screening COc1ccc(OC)c(NC(=O)CN(C)CC(=O)Nc2ccccc2Br)c1 returned IL-1B inflam inh inactive, HT1080 IDH1KD tx inactive, ELG1 DNA repair inconclusive, DT40 TDP1 no CPT inconclusive, TDP1 cell CPT inactive and HT1080-NT tox inactive.
`O=C1CCC(C(=O)N2CCN(c3ccccc3)CC2)CN1CC1CCCCC1` (configuration not stated) gave IL-1B inflam inh inactive, HT1080 IDH1KD tx inactive, ELG1 DNA repair inactive, DT40 TDP1 no CPT inconclusive, TDP1 cell CPT inconclusive and HT1080-NT tox inactive.
CCOC(=O)C1(Cc2cccc(Cl)c2)CCCN(C(=O)c2cc(C)on2)C1 (configuration not stated) was read as IL-1B inflam inh inactive, HT1080 IDH1KD tx inactive, ELG1 DNA repair inconclusive, DT40 TDP1 no CPT 21µM, TDP1 cell CPT 18µM and HT1080-NT tox inactive.
OCc1ccccc1N=c1ssnc1Cl was read as ELG1 DNA repair inactive.
Screening CCOC(=O)c1c(CSc2ccccc2)n(C)c2cc(Br)c(OCC(O)CNC(CO)(CO)CO)cc12 (configuration not stated) returned IL-1B inflam inh -100, HT1080 IDH1KD tx inactive, ELG1 DNA repair inconclusive, DT40 TDP1 no CPT 15µM, TDP1 cell CPT inconclusive and HT1080-NT tox inactive.
For CN(C)CCN(C(=O)c1ccc2c(c1)OCCO2)c1nc2cc3c(cc2s1)OCO3 the results were IL-1B inflam inh -54, HT1080 IDH1KD tx inactive, ELG1 DNA repair inactive, DT40 TDP1 no CPT inactive, TDP1 cell CPT inactive and HT1080-NT tox inactive.
Screening CCOc1ccc(CCNC(=O)c2cc3c(-c4ccccc4F)nn(C)c3s2)cc1 returned DT40 TDP1 no CPT inconclusive and TDP1 cell CPT inactive.
COc1ccc(NCc2ccccc2[N+](=O)[O-])cc1OC was read as IL-1B inflam inh inactive, HT1080 IDH1KD tx inactive, ELG1 DNA repair inactive, DT40 TDP1 no CPT 16µM, TDP1 cell CPT 16µM and HT1080-NT tox inactive.
`CC(=O)Nc1cc(Br)ccc1O` gave IL-1B inflam inh inactive, HT1080 IDH1KD tx inactive, ELG1 DNA repair inactive, DT40 TDP1 no CPT inactive, TDP1 cell CPT inactive and HT1080-NT tox inactive.
Screening COc1ccc(CCNC(=O)c2ccc3c(c2)N(Cc2cccc(C)c2)C(=O)c2ccccc2S3(=O)=O)cc1OC returned DT40 TDP1 no CPT 12µM and TDP1 cell CPT 8.2µM.
Screening N#C/C(=C(/O)COC(=O)Cc1c[nH]c2ccccc12)c1nc2ccccc2[nH]1 returned IL-1B inflam inh inactive, HT1080 IDH1KD tx inactive, ELG1 DNA repair inactive, DT40 TDP1 no CPT inactive, TDP1 cell CPT inactive and HT1080-NT tox inactive.
Screening COCCNC(=O)c1ccc(N2CC3CC(C2)c2cccc(=O)n2C3)c(NC(=O)c2ccccc2Cl)c1 (configuration not stated) returned IL-1B inflam inh inconclusive, HT1080 IDH1KD tx inactive, DT40 TDP1 no CPT inactive, TDP1 cell CPT inactive and HT1080-NT tox inactive.
`C[C@H](c1ccccc1)N1C[C@H](COCc2ccccc2)Oc2cc(N3CC[C@H](N(C)C)C3)ccc2S1(=O)=O` gave IL-1B inflam inh inactive, HT1080 IDH1KD tx 15µM, DT40 TDP1 no CPT inconclusive, TDP1 cell CPT inconclusive and HT1080-NT tox 23µM.
Screening COc1ccc(CNC(=O)c2ccc(-c3nc(CSc4ccccc4)c(C)o3)cc2)cc1 returned DT40 TDP1 no CPT inactive and TDP1 cell CPT inactive.
Clc1ccc(-n2ncc3c(NCc4ccco4)ncnc32)cc1 was read as IL-1B inflam inh inactive, HT1080 IDH1KD tx inconclusive, ELG1 DNA repair inactive, DT40 TDP1 no CPT 15µM, TDP1 cell CPT inconclusive and HT1080-NT tox inactive.
